Test results from PubChem BioAssay (NCI).
The panel holds about 83,000 compounds, 20% with a hit somewhere; the sample as a whole holds those more often.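 Assay: single dose, 48 h. Readout: percent growth (0 = no net growth; negative = cell death). Active: <10.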 A number with no mark means an inactive call. Activity calls are given as the source filed them.

What was measured:
Test in all cases: NCI-60 one-dose screen, 48 h (100 = growth as untreated, 0 = no growth, -100 = all killed)
Details in all cases: 10 µM unless noted
SR leukemia = test system: SR leukemia
RPMI-8226 leukemia = test system: RPMI-8226 leukemia
OVCAR-8 ovarian = test system: OVCAR-8 ovarian
OVCAR-5 ovarian = test system: OVCAR-5 ovarian
OVCAR-4 ovarian = test system: OVCAR-4 ovarian
SK-OV-3 ovarian = test system: SK-OV-3 ovarian
IGROV1 ovarian = test system: IGROV1 ovarian
OVCAR-3 ovarian = test system: OVCAR-3 ovarian
HS 578T breast = test system: HS 578T breast
NCI/ADR-RES ovarian = test system: NCI/ADR-RES ovarian

SMILES | growth (SR leukemia) | growth (RPMI-8226 leukemia) | growth (OVCAR-8 ovarian) | growth (OVCAR-5 ovarian) | growth (OVCAR-4 ovarian) | growth (SK-OV-3 ovarian) | growth (IGROV1 ovarian) | growth (OVCAR-3 ovarian) | growth (HS 578T breast) | growth (NCI/ADR-RES ovarian)
CCCNC(=O)Oc1ccc(/C(=C(/CC)Cc2ccccc2)c2ccc(OCCN(CC)CC)cc2)cc1 | -28.6% (active) | 41.6% | 80.3% | 95.5% | 85.8% | 88.4% | 85.9% | 79.5% | 59% | 75.3%
Ic1ccc(SSc2ccc(I)cc2)cc1 | 60.6% | 95.6% | 92.6% | 114% | 99.7% | 113% | 82.4% | 102% | 96.9% | 101%
O=c1c2c(c3ccccc3n1-c1ccccc1)NC(=S)NC2c1ccccc1 (stereo not given) | 108% | 50.1% | 106% | 102% | 79.5% | 95.1% | 102% | 105% | 105% | 109%
O=P(OCCCl)(OCCCl)C(O)c1ccccc1Cl (stereo not given) | 89.3% | 110% | 104% | 107% | 111% | 104% | 98.6% | 96.8% | 106% | 109%
COc1ccc(C(O)(c2ccccc2)C(C(=O)O)c2ccccc2)cc1 (stereo not given) | 103% | 95.5% | 107% | 102% | 98% | 102% | 104% | 114% | 114% | 108%
COc1cc(-c2nn(-c3ccc(NC(=O)Nc4cc(C(F)(F)F)cc(C(F)(F)F)c4)cc3)cc2-c2ccncc2)ccc1Cl | -0.776% (active) | -2.24% (active) | 9.59% (active) | 18.8% | -12.2% (active) | -3.31% (active) | 8.43% (active) | -20.9% (active) | -34% (active) | 3.86% (active)
CCCCCCNC(=O)Oc1ccc(/C(=C(/C)Cc2ccc(OC)cc2)c2ccc(OCCN3CCCCC3)cc2)cc1 | -0.659% (active) | 76.5% | 81.2% | 90.5% | 81% | 88.8% | 95.1% | 93.9% | 80% | 86.3%
C/C(=N\Nc1ccc(Cl)cn1)c1ccccn1 | 4.86% (active) | 8.56% (active) | 16.6% | 23.1% | 28.7% | 3.63% (active) | 10.2% | 20.5% | 34.6% | -10.2% (active)
CC(C)(C)c1cc(C[P+](c2ccc(Cl)cc2)(c2ccc(Cl)cc2)c2ccc(Cl)cc2)cc(C(C)(C)C)c1O | 39.5% | 10.9% | 85.8% | 105% | 79.2% | 88.9% | 52.1% | 90.3% | 105% | 97.2%
NNC(=O)CNc1ccc2ccccc2c1 | 55% | 113% | 108% | 195% | 108% | 106% | -27.9% (active) | 114% | 93.3% | 113%
CC(O)c1cc[cH-]c1.[Fe+2].c1cc[cH-]c1 (stereo not given) | 90.2% | 102% | 100% | 100% | 114% | 99.6% | 106% | 108% | 104% | 102%
Clc1ccc(N/N=C(/c2ccccc2)c2ccccn2)nc1 | 26.1% | 29.3% | 33.5% | 49.3% | 24.5% | 26.5% | 22.5% | 40.7% | 80.6% | 5.2% (active)
CC[C@H](Nc1ncnc2nc[nH]c12)c1nc2cccc(NCc3ccc(C(=O)NO)o3)c2c(=O)n1-c1ccccc1 | 76.2% | 94.9% | 99.2% | 98.3% | 97.3% | 110% | 106% | 97.6% | 84.7% | 101%
CC(=O)N1CCN(CCNC(=O)n2cc(-c3ccncc3)c(-c3cc(O)cc(Cl)c3)n2)CC1 | 16.7% | 44.9% | 66% | 110% | 116% | 101% | 76.2% | 102% | 91.9% | 101%
CCC(CCCN1C(=O)c2ccccc2C1=O)Nc1cc(OC)cc2c(C)ccnc12 (stereo not given) | 54.9% | 96% | 98.7% | 99.9% | 73.8% | 100% | 137% | 99.1% | 86.7% | 121%
CCOC(=O)NC1=NCC(C)(C)S1 | 104% | 108% | 104% | 98.9% | 102% | 95.2% | 111% | 97.4% | 98.7% | 103%
O=c1c2c(c3ccccc3n1-c1ccccc1)NC(=S)NC2c1ccc(Cl)cc1 (stereo not given) | 26% | 8.62% (active) | 41.3% | 45.5% | 76% | 50.3% | 40.1% | 47.5% | -3.16% (active) | 78.3%
COC(=O)/C(Br)=C/c1c[nH]c2ccc(Br)cc12 | -6.18% (active) | 53.9% | 86.6% | 72.3% | 87.2% | 92% | -17.7% (active) | 82.6% | 100% | 80.4%
COc1cc(Cn2ccc3c2-c2oncc2CC3)cc(OC)c1 | 24.1% | 35.2% | 49% | 57% | 61.7% | 24.6% | 26.2% | 4.85% (active) | 32.4% | -13.9% (active)
N=c1c2c(=O)n3c(nc2nc2sc4ccc(Cl)cc4n12)-c1ccccc1Sc1ccccc1-3 | 5.86% (active) | 7.72% (active) | 19.8% | 48.2% | 0.243% (active) | 19.5% | 2.34% (active) | 20.9% | 35.1% | 12.3%
CCC1(CC)C(OC)NC(Br)=C(C#N)C1(C#N)C(N)=O (stereo not given) | 57.5% | 132% | 106% | 249% | 110% | 114% | -8.89% (active) | 119% | 96.5% | 124%
CCCCCCCCCCCCCCCC[n+]1cccc(C#N)c1 | -8.5% (active) | 45.1% | 51.6% | 79.7% | 56.6% | 100% | 69.2% | 35.5% | 96.6% | 96.3%
Cc1c(Cc2ccccc2)c(=O)oc2c(C)c(OCc3n[nH]c(=S)o3)ccc12 | 5.04% (active) | 56.6% | 30.6% | 89.9% | 43.8% | 86.9% | 67.3% | 74.5% | 62.3% | 99.6%
O=C1N/C(=N\c2nnc(-c3ccc(O)cc3)s2)S/C1=C\c1ccccc1O | 99.4% | 101% | 96.8% | 93.7% | 88.2% | 112% | 99.1% | 93.2% | 90.3% | 97.8%
Nc1ccc(N=Nc2ccccc2)c2cc(S(=O)(=O)O)ccc12 | 95.8% | 103% | 96.5% | 107% | 107% | 97.8% | 108% | 108% | 104% | 101%
COc1cc2ncnc(Nc3ccc4c(cnn4C(=O)Nc4ccccc4)c3)c2cc1OC | 1.84% (active) | 70.5% | 103% | 105% | 88.5% | 110% | 80.7% | 95.7% | 102% | 100%
CC(=O)N1N=C(c2ccc(Cl)cc2)CC1c1cn(-c2ccccc2)nc1-c1ccc([N+](=O)[O-])cc1 (stereo not given) | 120% | 101% | 102% | 94% | 85.6% | 96.5% | 122% | 106% | 125% | 135%
